From PubChem
B2AR ag = agonists of human beta-2 adrenergic receptor inducing internalization. Am2.2-beta2AR cells, FAP receptor internalization, flow cytometry. 0.43% of 340,000 active. response, % (no concentration beside the values);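 active means response above a set limit, near 3 SD of response in nonfluorescent compounds, cut at about 42% in these data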
TLR9-MyD88 block = inhibitors of human TLR9-MyD88 binding. Q9NR96+Q99836. CHO BLA complementation TLR9-MyD88, CCF4 FRET ratio. inhibition, % at 4.98 µM. 0.21% of 340,000 active. AID 504734;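 active means inhibition above the mean over all tested compounds plus 3 SD, cut at about 21% in these data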
Granule exo inh = lytic granule exocytosis inhibition. inhibition, % at 10 µM. AID 651702. 0.66% of 360,000 active. TALL-104 LAMP-1 surface exposure, flow cytometry; cells stimulated with thapsigargin and PMA;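 active means inhibition above about 55%, limit read from the data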
NOD2-RIPK2 inh = inhibitors of human NOD2-RIPK2 interaction; O43353; CHO BLA complementation NOD2-RIPK2, CCF4 ratio; inhibition, % at 4.98 µM; 0.38% of 360,000 active; AID 624267; in the data active means inhibition above about 21%
Target sequence (O43353 whole entry, looked up): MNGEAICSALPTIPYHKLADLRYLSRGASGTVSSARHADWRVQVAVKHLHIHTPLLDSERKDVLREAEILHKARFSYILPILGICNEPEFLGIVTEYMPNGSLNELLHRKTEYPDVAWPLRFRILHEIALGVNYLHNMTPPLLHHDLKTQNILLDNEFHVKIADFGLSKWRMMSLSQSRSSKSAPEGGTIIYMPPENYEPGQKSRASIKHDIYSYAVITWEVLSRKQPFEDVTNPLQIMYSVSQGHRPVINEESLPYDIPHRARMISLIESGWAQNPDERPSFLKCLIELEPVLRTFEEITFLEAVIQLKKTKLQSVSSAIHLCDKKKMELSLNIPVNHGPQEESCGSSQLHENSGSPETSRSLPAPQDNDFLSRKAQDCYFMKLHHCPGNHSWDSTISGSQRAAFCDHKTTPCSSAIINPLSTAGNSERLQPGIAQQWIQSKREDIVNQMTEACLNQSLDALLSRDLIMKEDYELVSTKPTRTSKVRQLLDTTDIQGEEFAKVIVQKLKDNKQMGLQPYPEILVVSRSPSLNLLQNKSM
ABHD5 PLIN5 PPI = blocks binding of human ABHD5 to perilipin-5; Q00G26+Q8WTS1; Split G. princeps luciferase complementation, luminescence, 4 h; inhibition, % at 4 µM; 0.78% of 360,000 active; AID 602281;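 active means inhibition above the mean inhibition across every tested compound plus 3 SD, cut at about 22% in these data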
TLR4 MyD88 comp = TLR4-MyD88 interaction inhibition in cells | O00206+Q99836 | HeLa CL3-4 TLR4/MyD88 BLA complementation, FRET ratio | inhibition, % at 8.4 µM | 0.18% of 200,000 active; in the data active means inhibition above about 25%
ABHD5 PLIN5 conf = ABHD5-PLIN5 interaction inhibition, confirmed; inhibition, % at 4 µM; shares compounds with ABHD5 PLIN5 PPI; 67% of 2,200 active; biochemical ABHD5-PLIN5 interaction, luminescence; AID 651612; in the data active means inhibition above about 23%
HNF4 counter = HNF4 split-luciferase signal hit, counter-screen; 77% of 2,200 active; inhibition, % at 4 µM; shares compounds with ABHD5 PLIN5 PPI; AID 651674; HNF4 dimerization, luminescence, biochemical;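 active means mean inhibition across replicate wells exceeding the computed hit threshold, cut at about 13% in these data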;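 further: light from luciferase halves that rejoin when HNF4 fusion proteins dimerize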
Numbers stand for hits; – = inactive; · = no result given. Only some compounds are listed: those with a hit (about 2% of all), similar ones and a draw of the others.

SMILES | B2AR ag | TLR9-MyD88 block | Granule exo inh | NOD2-RIPK2 inh | ABHD5 PLIN5 PPI | TLR4 MyD88 comp | ABHD5 PLIN5 conf | HNF4 counter
C[C@H]1CN([C@@H](C)CO)S(=O)(=O)c2ccc(Br)cc2O[C@H]1CN(C)C(=O)CCN1CCCCC1 | · | – | – | – | – | · | · | ·
COc1coc(C(O)CN)cc1=O (configuration not stated) | – | – | – | – | – | – | · | ·
C[C@@H]1CN([C@@H](C)CO)C(=O)CCCn2nncc2CO[C@@H]1CN(C)C(=O)C1CCCCC1 | · | – | – | – | – | · | · | ·
COc1ccc(C(=O)/C=C/c2ccccc2)c(O)c1 | – | – | – | – | 29.7 | – | 65.5 | 47.2
CCN(CC)S(=O)(=O)c1ccc(N2CCCC2)c(NC(=O)Cc2ccc(OC)cc2)c1 | – | – | – | – | – | – | · | ·
Cc1noc(C)c1C(=O)Nc1c(F)cc(F)cc1Br | – | – | – | – | – | – | · | ·
O=C1NC(=O)C2(CCCCC2)N1 | – | – | – | – | – | · | · | ·
Cc1ccc(-c2csc(NC(=O)C[n+]3cc(-c4ccc(C)cc4)n4c3CCC4)n2)cc1 | – | – | – | – | 25 | · | – | –
O=C(/C=C/c1cccc([N+](=O)[O-])c1)c1ccco1 | – | – | – | – | 71 | · | 97 | 97
CC1CCC(C(=O)NNC(=O)c2cc(-c3ccco3)[nH]n2)CC1 (configuration not stated) | – | – | – | – | 27 | – | – | –
Cc1ccc(C(=O)Nc2cccc(N3C(=O)C4CCC(C)CC4C3=O)c2)cc1 (configuration not stated) | – | – | – | – | – | · | · | ·
O=S(=O)(c1ccccc1)c1cnc(-c2ccccc2)nc1N1CCCC1 | – | – | – | – | – | – | · | ·
O=C(O)c1cccc(Nc2cc(Cl)c3nonc3c2[N+](=O)[O-])c1 | – | – | – | – | 29 | – | 58 | 95
O=C(Cc1cccc([N+](=O)[O-])c1)Nc1ccc(C(=O)N2CCCCC2)cc1 | – | – | – | – | 25 | · | – | –
COc1cc(/C=C(\C#N)C(=O)NC2CCCCC2C)ccc1OS(=O)(=O)c1ccc(C)cc1 (configuration not stated) | – | – | – | – | 38 | – | 67 | 49
CC(=O)OCn1ncc(N2CCOCC2)c(Br)c1=O | – | – | – | – | – | · | · | ·
CCN(CC)c1c(C)nc2ccc(C(=O)Nc3cc(-c4ccccc4)ccc3OC)cn12 | · | · | – | – | – | · | · | ·
CCOC(=O)c1c(CN2CCN(Cc3ccccc3)CC2)n(C)c2cc(Br)c(OC)cc12 | – | – | – | – | – | – | · | ·
Cc1ccc(/C=C/C(=O)c2ccccc(=O)c2O)c(C)c1 | – | – | – | – | – | – | · | ·
O=C(C1CCCCC1)N1C[C@@H](O)[C@H](n2cc(C3CC3)nn2)C[C@@H]1c1ccccc1 | · | – | – | – | – | · | · | ·
CC(=O)Nc1cccc(C(=O)/C=C/c2ccc(Br)cc2)c1 | 67 | – | – | – | 79 | – | 94 | 88
Cc1ccc2sc(N(CCCN(C)C)C(=O)CN3C(=O)c4ccccc4C3=O)nc2c1C | – | – | – | – | 30.7 | – | 22.6 | ·
COc1ccccc1OCCn1cc(C(=O)O)c2ccccc21 | – | – | – | – | – | – | · | ·
NC(=O)C1=C[C@H](c2coc3ccccc3c2=O)C[C@H](OCCCCO)O1 | – | – | – | – | 23 | – | – | –
S=C(NCCc1ccccn1)NC1CC2CCC1C2 (configuration not stated) | – | – | – | – | 62 | · | – | –
SMILES | B2AR ag | TLR9-MyD88 block | Granule exo inh | NOD2-RIPK2 inh | ABHD5 PLIN5 PPI | TLR4 MyD88 comp | ABHD5 PLIN5 conf | HNF4 counter
N#C/C(=C\c1c(F)cccc1Cl)C(=O)NC1CC1 | – | – | – | – | 23 | · | 30 | 21
COC(=O)CSc1[nH]c2ccc(F)cc2c1[N+](=O)[O-] | – | – | – | – | 25 | · | 44 | 83
CCN(C[C@H]1N[C@@](Cc2ccccc2)(C(=O)OC)[C@H]2C(=O)N(C)C(=O)[C@@H]12)C(=O)COc1ccccc1 | – | – | – | – | – | · | · | ·
Cc1ccc(NC2C(=O)NC(=O)NC2=O)cc1 | – | – | – | – | 44 | · | – | 15
CCN(C(=O)CN1C(=O)S/C(=C\C=C\c2ccccc2)C1=O)C1CCS(=O)(=O)C1 (configuration not stated) | – | – | – | – | 56 | · | – | 22
NS(=O)(=O)c1ccc(N=Nc2ccc(O)c3ncccc23)cc1 | – | – | – | – | 24 | · | 29 | 20
Cc1ccc(C)c(/C=C/C(=O)c2ccccc(=O)c2O)c1 | – | – | – | – | 30 | – | 56 | 35
COc1cc(/C=N/N=C(N)N)ccc1OCc1ccc(Cl)cc1 | – | – | – | – | 24 | – | – | –
CCN(CC)CCCOC(=O)C1(c2ccccc2)CCCC1 | – | – | – | – | – | – | · | ·
Cc1nnc(SCc2ccccc2)nc1/C=C/NOCc1ccc(Cl)cc1Cl | – | – | – | – | 26 | – | – | 25
CCOC(=O)C(=Cc1cc(=O)c(OC)co1)C(=O)OCC | – | – | – | – | 24 | – | 76 | 90
CC(C)(C)OC(=O)N1CCCC(C(=O)Nc2ccc(C(=O)NC3CC3)cc2)C1 (configuration not stated) | – | – | – | – | 35 | · | – | –
COc1ccc(C(=O)/C=C/C(=O)N(Cc2ccccc2)C(C(=O)NC2CCCCC2)c2ccncc2)c(O)c1 (configuration not stated) | – | – | – | – | – | – | · | ·
O=C(CCNc1ccc(F)cc1)c1cccc([N+](=O)[O-])c1 | – | – | – | – | – | – | · | ·
Cc1ccc(NC(=O)CCC(=O)NN=Cc2ccc(C)o2)c(C)c1 | · | · | – | – | – | · | · | ·
COc1cc(OC)c(C(=O)/C=C/c2ccccc2)c(O)c1O | – | – | – | – | 38.6 | · | 49.6 | 38.3
CCOc1cc(CNCCCN2CCOCC2)cc(Br)c1OCC(=O)Nc1cccc(C(F)(F)F)c1 | – | – | – | – | 25 | – | – | 15
CC1CCCCC1NC(=O)/C(C#N)=C/c1ccccc1F (configuration not stated) | – | – | – | – | 34 | – | 82 | 78
CCCCCCCCCc1conc1C(=O)CP(=O)(OC)OC | · | · | – | – | – | · | · | ·
O=C(CCl)N1CCN(S(=O)(=O)Cc2ccccc2)CC1 | – | – | – | – | – | · | · | ·
COc1cc(OC)c(CN2CCC(Cc3ccccc3)CC2)cc1Br | – | – | – | – | – | · | · | ·
Cc1ccc([C@H]2C[C@H](O)[C@@H](n3cc(COC(=O)c4ccccc4)nn3)CN2C(=O)c2cccs2)cc1 | · | – | – | – | – | · | · | ·
C=CC[C@]12CC=CC(=O)[C@@]1(O)O[C@H](c1ccc(OC)c(OC)c1)[C@H]2C | – | – | – | – | 27 | · | 50 | 36
